Screening data: PubChem, several laboratories
CYP2C19 inhib = blockers of cytochrome P450 2C19 activity – biochemical, luminescence, ADME assay, primary screen | P33261 | CYP2C19 Supersomes, luciferin-H EGE luminescence, 30 min | inhibition, % at 5 µM | 21% of 96,000 active | AID 778, 2007;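 active means CYP2C19 inhibition above a set limit at 5 µM in the primary screen, cut at about 50% in these data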
Target sequence (P33261 whole entry, looked up): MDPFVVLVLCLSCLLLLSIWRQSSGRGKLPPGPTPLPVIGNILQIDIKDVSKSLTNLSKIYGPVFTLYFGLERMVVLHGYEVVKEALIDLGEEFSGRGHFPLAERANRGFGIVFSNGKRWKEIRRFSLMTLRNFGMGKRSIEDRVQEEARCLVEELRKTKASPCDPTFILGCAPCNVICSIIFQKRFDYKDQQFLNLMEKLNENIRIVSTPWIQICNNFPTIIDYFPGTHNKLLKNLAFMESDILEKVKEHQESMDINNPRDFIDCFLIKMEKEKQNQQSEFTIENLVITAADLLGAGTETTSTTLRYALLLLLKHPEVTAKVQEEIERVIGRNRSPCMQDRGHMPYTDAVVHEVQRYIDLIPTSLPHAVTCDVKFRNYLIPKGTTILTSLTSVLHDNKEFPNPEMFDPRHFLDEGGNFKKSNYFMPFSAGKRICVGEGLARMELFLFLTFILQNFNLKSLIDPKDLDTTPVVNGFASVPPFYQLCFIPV
CYP2C19 act = human CYP2C19 activators, primary screen, biochemical, luminescence; Cytochrome P450 2C19 (Homo sapiens), P33261; recombinant CYP2C19, luciferin-H EGE luminescence; active compounds read high; 0 = fully inhibited enzyme, 1 = untreated enzyme; activation factor at 5 µM; 96,000 tested, under 10 active; AID 1025, 2008;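 active means activation factor of at least 2 at 5 µM in the primary screen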
PostGolgi yeast = phenotypic screen on post-Golgi transport, primary screen; 0.9% of 98,000 active; post-Golgi transport phenotypic cell assay; inhibition, % at 10 µM; AID 739, 2007;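 further: yeast cells grown in 1536-well plates; yeast grown about 18 h at 30C before absorbance read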
CYP2C9 inh = blockers of cytochrome P450 2C9 activity – biochemical, luminescence, ADME assay, primary screen; P11712; CYP2C9 Supersomes, luciferin-H conversion; inhibition, % at 5 µM; 20% of 96,000 active; AID 777, 2007;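 active means blocking of liver enzyme CYP2C9 beyond about 50% at 5 µM, limit read from the data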
CYP2C9 act = human CYP2C9 activators, primary screen, biochemical, luminescence. recombinant CYP2C9, luciferin-H conversion; active compounds read high; factor 1 = untreated enzyme, 0 = blocked. 1.4% of 96,000 active. activation factor at 5 µM. Cytochrome P450 2C9 (Homo sapiens), P11712;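 active means activation factor of 2 or more for CYP2C9 at a 5 µM dose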
PostGolgi ctrl = growth inhibition of yeast control strain, primary screen, counter-screen for post-Golgi transport modulator project. efflux-deficient yeast background strain, growth absorbance A615, 16 h. AID 738, 2007. inhibition, % at 10 µM. 5% of 98,000 active
Of the large screens only hits and unclear results are named; the others gave an inactive call. Sampled rows, rich in hits. Any-hit rate of the full collection: about 32%. Unless noted, no stated cut-off is given here; in the data, active means inhibition above about 30%; inactive means the rest.

O=C(CC1(O)C(=O)N(C/C=C/c2ccccc2)c2ccccc21)c1ccccn1 (stereo not drawn)	CYP2C19 inhib 92, CYP2C9 inh 82
CCOc1ccc(NC(=O)CCSc2nc3c(c(CC)c2C#N)C(=O)CC(C)(C)C3)cc1	CYP2C19 inhib 90, CYP2C9 inh 90
CC(C)CNC(=S)NC1CC2CCCC(C1)N2Cc1cccs1 (stereo not drawn)	none
COc1cc(NC(=O)c2ccc(Br)o2)ccc1NC(=O)c1ccccc1Cl	CYP2C19 inhib 98, CYP2C9 inh 77
CCOC(=O)c1sc(-c2ccc(F)cc2)cc1N	CYP2C19 inhib 90, CYP2C9 inh 83
S=C(Nc1ccccc1Cl)Nc1ccc(Cl)cc1Cl	CYP2C19 inhib 58
Cc1c(Br)c([N+](=O)[O-])nn1CC(=O)NCc1ccccn1	none
Cc1ccc(OCC(=O)N2CCN(c3nnc(-c4ccc(C)cc4)c4ccccc34)CC2)cc1	CYP2C19 inhib 88, CYP2C9 inh 92, PostGolgi ctrl 71
C=CCc1ccc(OCc2ccc(C(=O)OC)o2)c(OC)c1	CYP2C9 inh 68
COc1ccccc1Oc1nc(-c2ccccc2)cc(C)c1S(C)(=O)=O	none
COc1ccc(/C=N/n2cnnc2SCc2ccccc2)cc1	none
COCCN1C(=O)C(CC(=O)Nc2ccc(C(C)=O)cc2)SC1=Nc1ccccc1 (stereo not drawn)	CYP2C19 inhib 54, CYP2C9 inh 72
CCOc1ccccc1C(=O)N(CN1CCCC1=O)c1cccc(Cl)c1	none
CCOC(=O)CSc1cc(C)nc(NC(C)=O)n1	none
Cc1nc2cncc(Br)c2n1C	none
Clc1cccc(Cl)c1CO/N=C/c1c(-c2ccccc2)nc2n1CCS2	CYP2C9 inh 73, PostGolgi ctrl 30
CCOC(=O)N1CCN(C(=O)CN(c2cccc(OC)c2)S(C)(=O)=O)CC1	none
O=C(CCS(=O)(=O)c1cccc2nonc12)N1CCN(c2ccc(F)cc2)CC1	CYP2C9 act 2
CCCCCC(=O)N1CCN(CCN=CC2=C(O)CC(c3cccs3)CC2=O)CC1 (stereo not drawn)	none
CN(C)C(=O)C(=O)c1cccn1-c1ccccc1C#N	none
CN(CC(=O)Nc1ccc(S(N)(=O)=O)cc1)c1ccccc1	none
C=CCc1cccc2cc(C(=O)NC)c(=O)oc12	none
CCN(CC)S(=O)(=O)c1ccc(NC(=O)CCC2CCCCC2)cc1	CYP2C19 inhib 78.2, CYP2C9 inh 92.7
CCOC(=O)c1ccc(Nc2nc(-c3cccnc3)nc3ccccc23)cc1	CYP2C19 inhib 66, CYP2C9 inh 79
CN(C)C(=O)c1ccccc1Sc1cc(Cl)ccc1Cl	CYP2C19 inhib 75.3, PostGolgi ctrl 35.3
CN(c1ccc(Cl)cc1)c1cc(=O)n(C)c2ccccc12	CYP2C19 inhib 100, CYP2C9 inh 97, PostGolgi ctrl 64
Cc1ccc(N(O)C(=O)OCCNC(=O)Nc2ccccc2)cc1	CYP2C19 inhib 94, CYP2C9 inh 92
COc1ccc(-c2nnc3c4ccccc4c(C)nn23)cc1S(=O)(=O)N1CCN(CCO)CC1	none (no result: CYP2C19 inhib, CYP2C19 act, CYP2C9 inh, CYP2C9 act)
C=CCN(CC=C)C(=S)NC(=O)c1ccc(-c2ccccc2)cc1	none
Cc1nnc(SCC(=O)Nc2ccccc2N2CCOCC2)s1	none (no result: CYP2C19 inhib, CYP2C19 act, CYP2C9 inh, CYP2C9 act)
Cc1cc(NS(=O)(=O)c2ccc(-c3ccccc3)cc2)no1	CYP2C9 inh 88
Cc1n[nH]c(C)c1S(=O)(=O)N1CCc2ccccc21	CYP2C19 inhib 61
COC(=O)C(NS(=O)(=O)c1ccc(NC(C)=O)cc1)C(C)C (stereo not drawn)	none
O=C(Nc1ccccc1)N1CCC(C(=O)N2CCN(S(=O)(=O)c3cccc(F)c3)CC2)CC1	none (no result: PostGolgi yeast, PostGolgi ctrl)
CC1CCCN(c2nc3c(c(=O)[nH]c(=O)n3C)n2CCCc2ccccc2)C1 (stereo not drawn)	CYP2C9 inh 61.8, PostGolgi ctrl 35.3
Cc1cccc(C)c1NC(=S)NN(Cc1ccccc1)c1ccccc1	none
Cc1cc(C(=O)N(C)CC(=O)Nc2ccccc2C(F)(F)F)c(C)o1	none
O=C(CSCc1ccccc1Cl)NNC(=S)Nc1ccccc1	CYP2C19 inhib 86, CYP2C9 inh 75
